In PubChem BioAssay one finds composite z-score and z-score data, which are given here for 5 molecules.

Assay [1] in a line: small molecules captured by biotinylated probe aFSTL3 – biochemical, small-molecule microarray, fluorescence 635/667, stem cell growth factor project, primary screen (AID 1064).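 Further: measures binding of the biotinylated anti-FSTL3 antibody to printed compounds.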 Conditions: higher = more signal.
The nature of assay [2]: binders from COS7 lysate, DM2A8 probe, primary screen, torsin A project, cell lysate, small-molecule microarray, fluorescence 635/667 (AID 1065). As to conditions: higher = more signal, COS7 lysate expressing mutant human TOR1A.
Assay [3] can be described thus: small molecules captured by biotinylated probe aFGF2 – biochemical, small-molecule microarray, fluorescence 635/667, stem cell growth factor project, primary screen (AID 1067).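 Further: measures binding of biotinylated aFGF2 protein to printed compounds on slides; z-score merges feature fluorescence and signal-to-noise across triplicate slides.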 Conditions: higher = more signal.
Assay [4] is described as follows: small molecules captured by biotinylated probe aFGF10 – biochemical, small-molecule microarray, fluorescence 635/667, stem cell growth factor project, primary screen (AID 1071).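 Further: score merges 667 nm spot intensity and signal to noise from triplicate slides.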 Conditions: higher = more signal.
For assay [5], the target named is Neurogenic locus notch homolog protein 2 (Homo sapiens) (UniProt Q04721). Description: small molecules binding Notch2 protein – biochemical, small-molecule microarray, 635 nm fluorescence, stem cell growth factors, primary screen (AID 1073). Conditions: higher = more signal.
Assay [6] has as its target Pro-neuregulin-1, membrane-bound isoform (Homo sapiens) (UniProt Q02297). Put plainly: small molecules binding neuregulin-1 protein – biochemical, small-molecule microarray, fluorescence 635/667, psychiatric disease protein project, primary screen (AID 1075).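 Further: score combines 667 nm spot fluorescence with signal to noise.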 Conditions: NRG1 binding, 635 nm fluorescence, higher = more signal.
Assay [7] relates to Neuregulin-1 EGF-like domain. Put plainly: small molecules binding NRG1 EGF domain – biochemical, small-molecule microarray, 635 nm fluorescence, primary screen (AID 1081).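 Further: binding of the protein to compounds printed on small-molecule microarray slides.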 Conditions: higher = more signal.
The nature of assay [8]: FRG1 expression reporter modulators in myotubes – cell-based, C2C12 myotubes, firefly/Renilla luciferase, luminescence, FRG1 inhibition for FSHD, primary screen (AID 1084). Conditions: FRG1 promoter luciferase, higher = more signal, called active from +8 up or from −8 down.
Assay [9] can be described thus: small molecules captured by biotinylated probe aFST – biochemical, small-molecule microarray, fluorescence 635/667, stem cell growth factor project, primary screen (AID 1086).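 Further: score merges 667 nm fluorescence with signal-to-noise of each printed compound spot.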 As to conditions: higher = more signal.
Assay [10] in a line: binders of probe aHhip on microarray, primary screen, stem cell growth factor project, biochemical, small-molecule microarray, fluorescence 635/667 (AID 1087).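 Further: score merges spot fluorescence at 667nm with spot signal to noise ratio.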 Conditions: higher = more signal.
Assay [11] concerns PRMT1 (protein arginine N-methyltransferase 1). Put plainly: small molecules binding arginine methyltransferase PRMT1 – biochemical, small-molecule microarray, 635 nm fluorescence, primary screen (AID 1088).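 Further: binding of Prmt1 protein to compounds spotted on small-molecule microarray slides.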 As to conditions: higher = more signal.
A short description of assay [12]: growth effects on S. cerevisiae YJM789 – YJM789 clinical isolate, OD600, 24 h, basal, primary screen (AID 1089).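 Further: growth of clinical yeast isolate S. cerevisiae YJM 789 seeded 1000 cells per well; test concentration not given here.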 Conditions: higher = more signal, called active from +8 up or from −8 down.
The nature of assay [13]: S. pombe growth modifiers, basal conditions – strain 972, OD600, 24 h, no modulator, primary screen (AID 1090).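 Further: basal condition with compound alone and no growth modifier present; test concentration not given here.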 Conditions: S. pombe 972 growth, higher = more signal, called active from +8 up or from −8 down.
Assay [14] can be described thus: budding yeast growth modifiers under rapamycin – strain BY4716, OD600, 96 h, primary screen (AID 1091). Further: test concentration not given here. As to conditions: S. cerevisiae BY4716 + rapamycin, higher = more signal, called active from +8 up or from −8 down.
In assay [15] the target is Torsin-1A-interacting protein 2 (Homo sapiens) (UniProt Q8NFQ8). Description: small molecules binding lysate-expressed LULL1 – cell lysate, human LULL1 lysate, 635/667 nm fluorescence, primary screen (AID 1092).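 Further: probe is lysate of COS7 cells overexpressing human LULL1; score merges per-feature 667 nm fluorescence with signal-to-noise.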 Conditions: small-molecule microarray, hLULL1 lysate binding, 635 nm fluorescence; higher = more signal.
Assay [16] in a line: optical density change of DRC41 E. coli – strain DRC41, OD650, 24 h, E. coli filamentation project, primary screen (AID 1093).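 Further: MC1000 strain lacking acrAB efflux and sulA so SOS filamentation is blocked; test concentration not given here.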 As to conditions: E. coli DRC41 growth, higher = more signal, called active from +8 up or from −8 down.
Assay [17] is described as follows: probe aLefty2 binding to arrayed compounds – biochemical, biotinylated probe, 635/667 nm fluorescence, primary screen (AID 1094).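 Further: score merges spot fluorescence near 667 nm with spot signal-to-noise ratio.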 Conditions: small-molecule microarray, higher = more signal.
Assay [18] concerns Noggin (protein binding on small-molecule microarray). Description: small molecules binding Noggin protein – biochemical, 635/667 nm fluorescence, primary screen (AID 1095).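 Further: score merges 667 nm feature fluorescence with signal to noise over triplicate slides.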 As to conditions: 635 nm fluorescence, higher = more signal.
Assay [19] concerns the target Neurogenic locus notch homolog protein 3 (Homo sapiens) (UniProt Q9UM47). Put plainly: small molecules binding NOTCH3 protein – biochemical, 635/667 nm fluorescence, primary screen (AID 1096). As to conditions: small-molecule microarray, 635 nm fluorescence, higher = more signal.
The nature of assay [20]: probe aEGFR binding to arrayed compounds – biochemical, biotinylated probe, 635/667 nm fluorescence, primary screen (AID 1097).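 Further: probe is a biotinylated anti-EGFR antibody binding compounds printed on slides; score combines fluorescence near 667 nm and signal to noise of each spot.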 As to conditions: small-molecule microarray, higher = more signal.

Calls of active or inactive are those of the source.

Neurogenic locus notch homolog protein 2 (Homo sapiens), sequence (Q04721 whole entry, looked up, canonical isoform): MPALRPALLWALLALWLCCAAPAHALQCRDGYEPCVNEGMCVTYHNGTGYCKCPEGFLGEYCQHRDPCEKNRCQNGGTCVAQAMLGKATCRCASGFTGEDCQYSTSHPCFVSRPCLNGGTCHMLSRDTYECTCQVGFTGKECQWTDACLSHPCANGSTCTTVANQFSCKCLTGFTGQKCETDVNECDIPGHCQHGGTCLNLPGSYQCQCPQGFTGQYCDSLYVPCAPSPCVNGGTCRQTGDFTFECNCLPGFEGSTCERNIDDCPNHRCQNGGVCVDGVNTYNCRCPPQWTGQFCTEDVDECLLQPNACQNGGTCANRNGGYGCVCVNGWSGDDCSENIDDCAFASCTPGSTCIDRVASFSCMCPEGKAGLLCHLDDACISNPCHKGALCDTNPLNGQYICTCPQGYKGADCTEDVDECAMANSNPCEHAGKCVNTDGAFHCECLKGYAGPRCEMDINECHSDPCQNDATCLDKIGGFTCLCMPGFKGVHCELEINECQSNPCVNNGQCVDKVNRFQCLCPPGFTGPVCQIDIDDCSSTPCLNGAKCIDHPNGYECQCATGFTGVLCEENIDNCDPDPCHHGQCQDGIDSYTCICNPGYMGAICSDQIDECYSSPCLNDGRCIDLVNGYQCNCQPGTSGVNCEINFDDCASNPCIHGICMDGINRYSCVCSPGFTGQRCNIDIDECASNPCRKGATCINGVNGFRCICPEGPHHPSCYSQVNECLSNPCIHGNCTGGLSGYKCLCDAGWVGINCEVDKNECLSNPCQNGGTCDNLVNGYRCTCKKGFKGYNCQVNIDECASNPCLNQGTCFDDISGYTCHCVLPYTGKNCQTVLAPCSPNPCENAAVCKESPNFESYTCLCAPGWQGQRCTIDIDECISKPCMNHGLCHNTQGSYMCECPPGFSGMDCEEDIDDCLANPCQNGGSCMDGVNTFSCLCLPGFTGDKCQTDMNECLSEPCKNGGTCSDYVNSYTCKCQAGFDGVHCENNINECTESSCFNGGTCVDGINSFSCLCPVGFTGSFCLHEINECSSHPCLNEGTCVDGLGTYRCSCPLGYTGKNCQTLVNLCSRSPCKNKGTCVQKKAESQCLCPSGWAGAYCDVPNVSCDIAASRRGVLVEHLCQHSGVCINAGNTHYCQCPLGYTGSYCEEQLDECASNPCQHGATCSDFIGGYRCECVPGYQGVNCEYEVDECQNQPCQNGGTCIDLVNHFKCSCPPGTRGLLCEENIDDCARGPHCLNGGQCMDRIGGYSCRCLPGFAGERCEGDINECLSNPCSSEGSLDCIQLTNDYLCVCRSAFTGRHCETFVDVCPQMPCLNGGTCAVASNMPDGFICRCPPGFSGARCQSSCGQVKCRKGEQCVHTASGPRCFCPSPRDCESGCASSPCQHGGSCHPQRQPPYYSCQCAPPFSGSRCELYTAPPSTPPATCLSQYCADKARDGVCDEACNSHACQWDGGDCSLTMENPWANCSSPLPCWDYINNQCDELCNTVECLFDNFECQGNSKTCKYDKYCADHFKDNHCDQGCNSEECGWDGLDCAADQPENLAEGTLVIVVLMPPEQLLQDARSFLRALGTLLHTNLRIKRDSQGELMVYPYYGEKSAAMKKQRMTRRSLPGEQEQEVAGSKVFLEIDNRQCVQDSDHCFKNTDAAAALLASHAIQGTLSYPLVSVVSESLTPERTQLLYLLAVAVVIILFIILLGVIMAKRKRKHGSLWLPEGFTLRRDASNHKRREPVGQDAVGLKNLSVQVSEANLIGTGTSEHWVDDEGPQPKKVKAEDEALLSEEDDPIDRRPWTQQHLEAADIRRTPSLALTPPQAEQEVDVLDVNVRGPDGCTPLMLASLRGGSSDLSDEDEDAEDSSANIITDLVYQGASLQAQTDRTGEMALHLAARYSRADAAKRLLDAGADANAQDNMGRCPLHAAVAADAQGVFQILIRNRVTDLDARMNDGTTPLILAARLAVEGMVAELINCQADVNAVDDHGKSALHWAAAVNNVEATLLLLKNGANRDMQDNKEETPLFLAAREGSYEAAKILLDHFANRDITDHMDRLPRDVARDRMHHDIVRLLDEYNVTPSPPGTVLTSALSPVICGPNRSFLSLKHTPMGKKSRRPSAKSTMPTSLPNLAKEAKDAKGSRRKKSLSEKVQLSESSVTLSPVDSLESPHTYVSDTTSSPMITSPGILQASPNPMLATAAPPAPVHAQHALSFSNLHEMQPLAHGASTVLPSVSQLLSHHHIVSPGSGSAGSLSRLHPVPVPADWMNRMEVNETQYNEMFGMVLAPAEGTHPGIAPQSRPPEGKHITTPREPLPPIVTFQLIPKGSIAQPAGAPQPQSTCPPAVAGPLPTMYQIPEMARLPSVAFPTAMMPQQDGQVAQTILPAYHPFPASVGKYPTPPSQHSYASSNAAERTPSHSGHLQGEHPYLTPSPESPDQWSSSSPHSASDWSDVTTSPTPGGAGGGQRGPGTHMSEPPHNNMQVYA
Torsin-1A-interacting protein 2 (Homo sapiens), sequence (Q8NFQ8 whole entry, looked up): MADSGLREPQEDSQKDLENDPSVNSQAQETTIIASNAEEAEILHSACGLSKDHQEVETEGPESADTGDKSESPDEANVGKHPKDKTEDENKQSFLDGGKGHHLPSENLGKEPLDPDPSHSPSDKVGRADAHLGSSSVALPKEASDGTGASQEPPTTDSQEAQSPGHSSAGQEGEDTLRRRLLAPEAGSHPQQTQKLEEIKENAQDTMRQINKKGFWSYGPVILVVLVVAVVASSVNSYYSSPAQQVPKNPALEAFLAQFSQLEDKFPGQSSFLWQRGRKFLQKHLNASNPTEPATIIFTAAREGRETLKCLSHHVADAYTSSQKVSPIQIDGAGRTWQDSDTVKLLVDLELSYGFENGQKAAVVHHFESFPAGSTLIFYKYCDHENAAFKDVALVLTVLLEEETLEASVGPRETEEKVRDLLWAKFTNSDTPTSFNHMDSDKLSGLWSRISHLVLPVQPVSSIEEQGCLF
Pro-neuregulin-1, membrane-bound isoform (Homo sapiens), sequence (Q02297 whole entry, looked up, the tested form may be a part, canonical isoform): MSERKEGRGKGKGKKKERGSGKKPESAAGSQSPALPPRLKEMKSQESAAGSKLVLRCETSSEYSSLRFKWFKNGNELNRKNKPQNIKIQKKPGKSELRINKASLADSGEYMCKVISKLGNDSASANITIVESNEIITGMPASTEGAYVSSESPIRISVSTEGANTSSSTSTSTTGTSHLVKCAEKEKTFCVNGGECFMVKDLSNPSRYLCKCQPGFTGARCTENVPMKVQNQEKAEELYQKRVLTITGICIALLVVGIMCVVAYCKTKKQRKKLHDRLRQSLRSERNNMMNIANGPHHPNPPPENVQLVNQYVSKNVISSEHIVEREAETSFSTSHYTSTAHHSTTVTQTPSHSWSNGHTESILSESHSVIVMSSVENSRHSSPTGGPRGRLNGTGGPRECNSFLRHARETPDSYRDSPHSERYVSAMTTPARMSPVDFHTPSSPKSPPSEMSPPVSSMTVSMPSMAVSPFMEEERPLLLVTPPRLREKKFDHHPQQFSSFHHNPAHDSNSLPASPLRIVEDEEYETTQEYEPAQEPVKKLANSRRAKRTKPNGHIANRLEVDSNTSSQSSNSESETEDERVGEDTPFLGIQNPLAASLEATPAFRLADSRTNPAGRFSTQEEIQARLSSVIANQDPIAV

Regarding `COc1ccc([Si](C)(C)[C@@H]2[C@@H](CCO)O[C@]3(C(=O)N(Cc4ccccc4)c4ccc(N5C(=O)c6ccccc6Oc6ccccc65)cc43)[C@H]2C)cc1`, the composite z-score is -0.0276 in assay [1]; -0.662 in [2]; -0.0962 in [3]; 0.379 in [4]; -0.236 in assay [5]; 0.992 in assay [6]. For the same molecule, the composite z-score in assay [7] is 0.671; in assay [9], -0.089; in [10], -0.284; in assay [11] it was 0.182; in [15] it was 1.21; in [17] it was -0.136. Further, the composite z-score in [18] is 0.245; in [19], 0.057; in assay [20] it was -0.19. The z-score in assay [8] was 0.816 (inactive); in assay [12], 1.32 (inactive); in assay [13], 0.381 (inactive); in [14] it was 8.27 (active); in assay [16], 1.13 (inactive).
`C=C(COC)C(=O)CC[C@@H](OC(C)=O)c1ccc(OCCO)cc1`: the composite z-score in assay [1] is 0.266; in assay [2], 1.48; in assay [3], -0.107; in [4], 0.432; in [5], 0.297; in assay [6], -0.239. Further, the composite z-score in assay [7] was 0.835; in assay [9] it was -0.25; in assay [10], 0.347; in assay [11], 1.07; in assay [15], 0.276; in [17], -0.159. The values for the composite z-score in assay [18], in assay [19] and in [20] were 0.482, 0.512 and -0.21, respectively. In addition, the z-score in assay [8] is -0.556 (inactive); in [12], 0.0756 (inactive); in assay [13], -2.44 (inactive); in assay [14], -0.056 (inactive); in assay [16], -0.0345 (inactive).
In the case of `COCCOC(=O)N1C(=O)[C@@]2(c3cc(C#CC4=CCCCC4)ccc31)[C@H](c1ccc(OCCO)cc1)N1[C@H](c3ccccc3)[C@H](c3ccccc3)OC(=O)[C@H]1[C@@H]2C(=O)N1CCCCCCC1`, the composite z-score in [1] came to 2.32; in [2], 0.945; in assay [3] it was 0.303; in assay [4] it was 0.474; in assay [5] it was 1.37; in assay [6] it was 1.07. Besides, the composite z-score in assay [7] was 1.13; in [9] it was 2.12; in [10], 1.9; in assay [11], 1.54; in [15] it was 2.96; in assay [17] it was 1.18. In addition, the values for the composite z-score in assay [18], in assay [19] and in assay [20] were 1.21, 1.07 and 0.604, respectively. Moreover, the z-score in [8] was -1.62 (inactive); in [12] it was -1.06 (inactive); in [13], -0.301 (inactive); in assay [14], 1.89 (inactive); in assay [16], 3.25 (inactive).
`COc1ccc(NN2C(C(O)c3cc(C(F)(F)F)cc(C(F)(F)F)c3)C=CC3C(=O)N(C4CCCCC4)C(=O)C32)cc1` (stereo not given): the composite z-score worked out at 0.844 in assay [1]; 0.301 in assay [2]; 0.483 in assay [3]; 0.397 in assay [4]; 1.37 in [5]; 1.02 in [6]. In addition, the composite z-score was 1.11 in [7]; 1.36 in [9]; 1.67 in [10]; 1.28 in [11]; 2.59 in [15]; 0.849 in [17]. For the same molecule, the composite z-score amounted to 0.535 in assay [18], 1.06 in assay [19] and 0.705 in assay [20]. In addition, the z-score was -0.68 (inactive) in [8]; -0.0995 (inactive) in assay [12]; 0.495 (inactive) in assay [13]; 0.518 (inactive) in assay [14]; -0.804 (inactive) in [16].
Regarding `CC#CCO[Si](C#CCCCCCC)(C(C)C)C(C)C`, the composite z-score in assay [1] was 1.3; in assay [2], -0.134; in assay [3], -0.24; in assay [4], -1.16; in assay [5] it was -1.9; in assay [6], -0.353. The composite z-score is 0.439 in assay [7]; -1.3 in [9]; -0.341 in [10]; 0.276 in assay [11]; 0.373 in assay [15]; 0.137 in assay [17]. The composite z-score was -2.8 in assay [18], -1.16 in assay [19] and -0.466 in [20]. The z-score was -0.524 (inactive) in [8]; 0.176 (inactive) in assay [12]; -19.1 (active) in assay [13]; -1.61 (inactive) in assay [14]; -0.0013 (inactive) in [16].
